Here are results for 39 sequences from the OligoGym collection.
Note: reference of the scale not given here.

The first assay has as its target C5AR1. Description: pooled miR-30 sensor sort-seq; sequence = guide strand. The note with it: shRNA.
Regarding TACATATTTTCCAACTTGCCAT, the sensor-assay potency score (higher = more potent) was -0.462.

Sequence TTCAGCAGCAGGAAGGTGGGTG gave a sensor-assay potency score (higher = more potent) of 0.301.

TAACTCACTTACAAGAGCTTAG yielded a sensor-assay potency score (higher = more potent) of -0.132.

As to TTAAACACCAGCAGAAAGCGGT, the sensor-assay potency score (higher = more potent) is -0.159.

Sequence TGATGCTGTACAATGGACGTGA registered a sensor-assay potency score (higher = more potent) of 0.655.

The sequence TTGAGGTCCAGGGTATCCTTGT showed a sensor-assay potency score (higher = more potent) of -0.809.

In turn, TTTTAAGCGAGAATCTTTCTAC showed a sensor-assay potency score (higher = more potent) of 0.0632.

In turn, TACTTGTCTGTATTCTGAGTTC showed a sensor-assay potency score (higher = more potent) of -0.656.

The sequence TTGAGTGTCTTGGTGGACCGCG showed a sensor-assay potency score (higher = more potent) of 0.0393.

With TAAACACCAGCAGAAAGCGGTC, the sensor-assay potency score (higher = more potent) is -1.02.

The sequence TACTCCTCCCGGACCACCCGGT yielded a sensor-assay potency score (higher = more potent) of -0.108.

Regarding TAAGGTAACACCATCCCACGAA, the sensor-assay potency score (higher = more potent) is 0.399.

As for TCTACTTGTCTGTATTCTGAGT, the sensor-assay potency score (higher = more potent) is -0.792.

ATAGTGTCCACTGTGGAGCGCG had a sensor-assay potency score (higher = more potent) of -0.598.

For the sequence AAGTGTAACAAATCGTGAGCGT, the sensor-assay potency score (higher = more potent) was -0.136.

A further assay has as its target C5orf51. The assay is described as above. The note with it: shRNA.
As for TTTAGCTGTGTCTAGATCTTGG, the sensor-assay potency score (higher = more potent) was 0.753.

With TTAACTGGATAGGACATCGATA, the sensor-assay potency score (higher = more potent) is -1.18.

The sequence TTGTATTCCATTCTTGTTCTTT had a sensor-assay potency score (higher = more potent) of -0.072.

TAGAACATGATTACACAGGATG returned a sensor-assay potency score (higher = more potent) of -0.681.

Take AAAATCTTCATCTACTAGCTTG: the sensor-assay potency score (higher = more potent) is -0.0873.

The sequence TTCAATATCAGAACTTCTGTAA had a sensor-assay potency score (higher = more potent) of 0.18.

TTTATCTTCATTACTCACTTGA showed a sensor-assay potency score (higher = more potent) of 1.06.

With TTGATGGATTTGAACATTCTTT, the sensor-assay potency score (higher = more potent) was -0.74.

For TATCTTAATGTAATACCGCTGT, the sensor-assay potency score (higher = more potent) was -0.406.

Sequence TATTAGTGACATAACATCTGTA gave a sensor-assay potency score (higher = more potent) of 0.937.

In turn, TTATTAGTGACATAACATCTGT showed a sensor-assay potency score (higher = more potent) of -0.587.

In the case of TTAACTAAGTCTAAAAGCCTAG, the sensor-assay potency score (higher = more potent) was -0.498.

The target in the next assay is C5orf56. The assay is described as above. To be noted: shRNA.
Consider TTGATGACGAGGAAAAAGGAGA, for which the sensor-assay potency score (higher = more potent) is -0.938.

On to AATCTTGGCTGTAAGCAGCAGA, for which the sensor-assay potency score (higher = more potent) is -0.53.

Sequence TTTGAAGATTCCCTTGGTGTGT yielded a sensor-assay potency score (higher = more potent) of -0.413.

TTGAAGATTCCCTTGGTGTGTT displayed a sensor-assay potency score (higher = more potent) of 0.717.

In turn, AACACTTGCTGAATAAATGAGT returned a sensor-assay potency score (higher = more potent) of -0.962.

Sequence TTTCTTTCCAGAATCTTGGCTG came in with a sensor-assay potency score (higher = more potent) of 0.311.

The sequence TTATAAGCTGCATGAGAGCAGG gave a sensor-assay potency score (higher = more potent) of -0.803.

TCCAATAGGCTACAAACTCTGG: the sensor-assay potency score (higher = more potent) is -1.19.

Sequence AAAGGAGACATTTCTTTCCAGA displayed a sensor-assay potency score (higher = more potent) of -0.416.

Sequence TTCTTTCCAGAATCTTGGCTGT yielded a sensor-assay potency score (higher = more potent) of 0.101.

Take TTCACTGCTGCATTGCTGCCAT: the sensor-assay potency score (higher = more potent) was -0.146.

As to TTGTTCACTGCTGCATTGCTGC, the sensor-assay potency score (higher = more potent) is -0.868.
